# Shown are actives, neighbours in structure and some others; about 0.4% of the full set was active somewhere.
# Cdc42 wt GTP – modulators of GTP binding to wildtype Cdc42, primary screen, biochemical, multiplex bead flow cytometry, Bodipy-GTP | Cell division control protein 42 homolog (Homo sapiens), P60953 | GST-Cdc42 beads; actives lie on both sides | percent activity (GTP binding), % at 10 µM | 190,000 compounds, 0.2% hits | AID 761, 2007;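 active means percent activity GTP binding at least 20 points away from the 100% baseline, either down as inhibitor or up as activator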;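 further: median bead fluorescence of bound Bodipy-FL-GTP at 100 nM; 0% = excess unlabeled GTP control and 100% = no compound control; below 100% means less GTP binding so inhibitor and above means activator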
# Target sequence (P60953 whole entry, looked up): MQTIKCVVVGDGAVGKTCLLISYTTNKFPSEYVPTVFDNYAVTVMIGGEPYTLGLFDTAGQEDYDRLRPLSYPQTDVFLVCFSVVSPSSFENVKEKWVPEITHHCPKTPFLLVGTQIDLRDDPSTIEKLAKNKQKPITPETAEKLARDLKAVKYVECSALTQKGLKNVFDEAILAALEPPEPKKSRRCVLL
# Rac1 wt modul – wildtype Rac1 GTP binding modulators, primary screen, biochemical, GST-Rac1 beads, flow cytometry, multiplex; Ras-related C3 botulinum toxin substrate 1 (Homo sapiens), P63000; fluorescent GTP binding; actives lie on both sides; 0 = cold GTP competed, 100 = untreated; GTP binding activity (% of control), % at 10 µM; 190,000 compounds, 0.27% hits;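 active means GTP binding activity at least 20 points away from the 100% control level, either lower or higher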
# Rac1 mut GTP – GTP binding modulators of activated mutant Rac1, primary screen, biochemical, bead-based flow cytometry, multiplex, fluorescent GTP. 190,000 compounds, 0.11% hits. AID 764, 2007. Ras-related C3 botulinum toxin substrate 1 (Homo sapiens), P63000. percent activity (GTP binding), % at 10 µM. GST-Rac1 activated beads; actives lie on both sides; 100% means binding = to untreated wells;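 active means GTP binding at least 20 percentage points away from the 100% baseline, in either direction, so actives lie on both sides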
# Rab2A wt mod – modulators of GTP binding to Rab2A wildtype, primary screen, biochemical, dog, bead-based flow cytometry, multiplex | Ras-related protein Rab-2A (Canis lupus familiaris), P61105 | GST-Rab2 wt beads, Bodipy-GTP binding | GTP binding activity, % at 10 µM | 190,000 compounds, 0.19% hits;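 active means GTP binding activity at least 20 points away from 100%, either lowered or raised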;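 further: 0% = beads with excess unlabeled GTP and 100% = no-compound control corrected for plate trend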
# Rab7 wt modul – modulators of GTP binding to Rab7, primary screen, biochemical, wildtype, multiplex bead flow cytometry. 190,000 compounds, 0.055% hits. Rab7 GTPase wild type (dog), Bodipy-FL-GTP binding. AID 758, 2007. GST-Rab7 beads, fluorescent GTP binding; actives lie on both sides; untreated = 100%, excess cold GTP = 0%. GTP binding activity (percent of control), % at 10 µM;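 active means fluorescent GTP binding to Rab7 beads changed by at least 20 points from the 100% baseline, either direction, mostly lower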;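 further: median green fluorescence of bound Bodipy-FL-GTP per Rab7 bead population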
# HRas wt GTP bind – modulators of GTP binding to HRas wildtype, primary screen, biochemical, bead-based flow cytometry, multiplex. GTPase HRas (Homo sapiens), P01112. GST-Ras wt beads, Bodipy-FL-GTP binding; actives lie on both sides. GTP binding activity, % at 10 µM. 190,000 compounds, 0.14% hits. AID 759, 2007;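 active means GTP binding activity at least 20% away from the 100% baseline, either lowered as inhibitor or raised as activator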;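 further: 0% = unlabeled GTP competition control and 100% = no-compound control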
# Target sequence (P01112 whole entry, looked up): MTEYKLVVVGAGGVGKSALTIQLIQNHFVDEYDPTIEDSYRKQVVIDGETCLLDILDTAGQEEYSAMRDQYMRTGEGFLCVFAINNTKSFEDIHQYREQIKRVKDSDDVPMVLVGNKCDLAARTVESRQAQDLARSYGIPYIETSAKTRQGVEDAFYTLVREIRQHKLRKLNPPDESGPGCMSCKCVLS
# An asterisk follows results filed as active; [ ] = another dose, or the depositor's remark.
SMILES,Cdc42 wt GTP,Rac1 wt modul,Rac1 mut GTP,Rab2A wt mod,Rab7 wt modul,HRas wt GTP bind
CN(/N=C/c1ccco1)C1=NS(=O)(=O)c2ccccc21,71.0*,64.0*,80.0,73.0*,85.0,76.0*
CCc1ccc(OCC(=O)NC(NC(=S)Nc2ccc(Cl)cc2)C(Cl)(Cl)Cl)cc1 (stereo unspecified),99.0,103.0,99.0,101.0,101.0,100.0
S=C(Nc1ccc(Oc2ccc(NC(=S)NC3CCCCC3)cc2)cc1)NC1CCCCC1,104.0,106.0,99.0,101.0,98.0,101.0
COc1ccc2nc(C)cc(SCC(=O)N/N=C/c3cccc4ccccc34)c2c1,98.0,98.0,97.0,98.0,97.0,98.0
O=C(C[n+]1ccccc1)N/N=C/c1ccc(F)cc1,96.0,100.0,95.0,98.0,102.0,96.0
CCn1c(=N)c(S(=O)(=O)c2ccccc2)cc2c(=O)n3ccccc3nc21,88.0,87.0,94.0,89.0,95.0,91.0
O=C(O)c1cc(C(=O)O)cc(-c2ccc(/C=c3/sc4nc5ccccc5n4c3=O)o2)c1,80.0,81.0,80.0,79.0*,92.0,82.0
O=C(O)C1CCCN1C(=O)OCc1ccccc1 (stereo unspecified),128.0*[activator],139.0*[activator],121.0*[activator],122.0*[activator],120.0*[activator],121.0*[activator]
Cc1ccc(-n2c3nc(=O)[nH]c(=O)c-3cc3cc([N+](=O)[O-])ccc32)cc1,80.0,77.0*,80.0,82.0,87.0,82.0
COc1cc2[nH]c(=S)n(CC3CCCO3)c(=O)c2cc1OC (stereo unspecified),104.0,104.0,99.0,105.0,104.0,104.0
CCn1c2ccccc2c2nc3cc(C(=O)O)ccc3nc21,83.0,77.0*,87.0,84.0,98.0,85.0
CCC(CC)C(=O)c1c[nH]c(C(=O)NCc2ccccn2)c1,99.0,102.0,97.0,98.0,103.0,99.0
CCOc1cc(/C=N/NC(=O)C(C)Sc2ccccc2)ccc1O (stereo unspecified),86.0,78.0*,90.0,88.0,92.0,89.0
Cc1ccc(C(=O)N2CCN(c3ncccn3)CC2)cc1S(=O)(=O)N1CCCCC1,100.0,102.0,100.0,100.0,100.0,101.0
O=C1CCCN1CCC1CCCCN1Cc1nc(-c2cnccn2)no1 (stereo unspecified),95.0,99.0,97.0,94.0,92.0,96.0
CN1CCc2nc3ccc(Cl)cc3c(-c3ccccc3Cl)c2C1,79.0*,91.0,95.0,91.0,95.0,93.0
C/C(=N\OCC(=O)NC12CC3CC(CC(C3)C1)C2)c1cc2ccccc2o1,98.0,102.0,99.0,99.0,98.0,98.0
Nc1ccc(-c2cn3cccnc3n2)cc1,79.0*,72.0*,86.0,78.0*,90.0,78.0*
COc1ccc(/C=C2/N=C(SCC(=O)Nc3cc(C)on3)N(c3ccccc3)C2=O)cc1,85.0,77.0*,91.0,82.0,95.0,81.0
Cn1c(=O)c2c(nc(N/N=C/c3ccco3)n2C)n(C)c1=O,83.0,74.0*,85.0,83.0,90.0,85.0
CC(=O)c1cccc(NC(=O)Cc2ccc3c(c2)CCCC3)c1,102.0,106.0,99.0,99.0,97.0,98.0
O=C(O)c1cc(N2N=C(C(F)(F)F)/C(=C/C=C/c3ccco3)C2=O)ccc1Cl,79.0*,84.0,76.0*,83.0,90.0,85.0
COc1cccc(N=Nc2c(N)[nH]n3c(=O)cc(-c4ccccc4)nc23)c1,92.0,93.0,91.0,88.0,94.0,92.0
COc1ccc(C(CC(=O)O)NC(=O)c2cc3cc(Br)ccc3oc2=O)cc1OC (stereo unspecified),77.0*,80.0,76.0*,76.0*,83.0,83.0
CS(=O)(=O)Nc1ccc(Br)cc1C(=O)c1ccccc1,69.0*,103.0,99.0,97.0,102.0,99.0
SMILES,Cdc42 wt GTP,Rac1 wt modul,Rac1 mut GTP,Rab2A wt mod,Rab7 wt modul,HRas wt GTP bind
O=c1[nH]c(N/N=C\c2ccc(F)cc2)nc2ccccc12,94.0,90.0,95.0,98.0,100.0,98.0
COc1ccc(-c2c(C#N)c(N)nc3c2CCc2ccccc2-3)cc1OC,98.0,105.0,95.0,98.0,97.0,100.0
COC(=O)c1cn(NC(=O)Cn2nc([N+](=O)[O-])c(Br)c2C)c(=O)c2ccccc12,87.0,86.0,84.0,87.0,89.0,90.0
CCN(Cc1ccccc1)S(=O)(=O)c1ccc(C(=O)N2CCN(c3nc4ccccc4s3)CC2)cc1,102.0,103.0,98.0,99.0,97.0,100.0
Cc1cc(C)cc(C(=O)N(NC(=O)Nc2ccc(Cl)cc2)C(C)(C)C)c1,101.0,99.0,99.0,97.0,74.0*,95.0
Cc1cc(C)n(C(=O)CNC(=O)C2COc3ccccc3O2)n1 (stereo unspecified),102.0,104.0,97.0,100.0,96.0,99.0
S=C(Nc1ccc(Oc2ccccc2)cc1)NC1CCCCC1,115.0,141.0*[activator],107.0,115.0,104.0,107.0
CCn1c(=N)c(S(=O)(=O)c2ccc(C)cc2)cc2c(=O)n3ccccc3nc21,81.0,74.0*,90.0,84.0,95.0,84.0
COc1cc(/C=N/NC(=O)CCN2CCN(c3ccccc3)CC2)cc(OC)c1OC,87.0,79.0*,90.0,80.0,94.0,86.0
COc1ccccc1NC(=S)N1CC(C)OC(C)C1 (stereo unspecified),91.0,91.0,91.0,95.0,96.0,93.0
COCCOC(=O)c1c(C)oc2ccc(OC(=O)c3ccc4c(c3)OCO4)cc12,77.0*,75.0*,73.0*,76.0*,79.0*,83.0
O=C(O)C1=C[C@H](c2ccc(Br)cc2)C[C@H](OCc2ccc(CO)cc2)O1,71.0*,75.0*,69.0*,74.0*,94.0,78.0*
N#C/C(=C/c1ccc(-c2cc(C(=O)O)cc(C(=O)O)c2)o1)c1nc2ccccc2s1,71.0*,70.0*,77.0*,67.0*,86.0,75.0*
CCOc1ccccc1NC(=O)CSc1nnc2ccc(-c3ccncc3)nn12,95.0,99.0,97.0,99.0,103.0,98.0
Cc1nc2ncccn2c1-c1csc(Nc2ccccc2)n1,67.0*,60.0*,80.0,62.0*,83.0,59.0*
COc1ccccc1NC(=O)CN(c1ccc(C)cc1)S(=O)(=O)c1c(C)n[nH]c1C,98.0,103.0,99.0,98.0,94.0,99.0

# Screening results deposited in PubChem BioAssay by NMMLSC.
